Screening data from PubChem.
The list is not random: actives were taken first. Their share in the collection is about 3.2%.
Tau fil binding – qHTS Assay for Tau Filament Binding; Microtubule-associated protein tau (Homo sapiens), P10636; recombinant tau filaments, thioflavin S fluorescence, 15 h; filaments grown with octadecylsulfate alongside compound; Potency, µM (top dose mostly 57.1 µM), without a hit: at the highest dose activity change, negative = inhibition; 71,000 tested, 2% active; AID 596, 2007;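 further: on the % scale 0 is the no-effect control and ±100 the full control effect; actives lower thioflavin S fluorescence by blocking filaments or displacing dye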
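Tau 2 uM in ThS buffer dispensed; compound added; 60 uM ODS added (finals 1 uM tau, 30 uM ODS); 15 h 37 C; fluor ex450/em510.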
15-hLO inh – qHTS Assay for Inhibitors of 15-hLO (15-human lipoxygenase). Polyunsaturated fatty acid lipoxygenase ALOX15 (Homo sapiens), P16050. purified 15hLO-1, xylenol orange hydroperoxide absorbance. Potency, µM (series often up to 57.1 µM), without a hit: top-dose activity change, negative = inhibition, usual class: inhibitors. 74,000 tested, 1.4% active; further: on the % scale 0 is the no-effect control and ±100 the full control effect; nearly all actives have a fitted effect of over 55% in size
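Inhibition is scored from a chromogenic endpoint. After 15 min enzyme-compound contact, arachidonic acid (50 uM final) reacts 6 min with 40 nM 15hLO-1 at room temperature, then Fe-XO reagent is added for 30 min and absorbance ratio recorded.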
Hsp90 Hop PPI – qHTS Assay for Disrupters of an Hsp90 Co-Chaperone Interaction; AID 595, 2007; 71,000 tested, 0.44% active; AlphaScreen TPR2A-His6 binding biotin-Hsp90 C-terminal peptide; Hsp90 C-terminal peptide / TPR2A (Hop) interaction, human; Potency, µM (highest dose often 57 µM), for the others: at the top dose activity change, negative = inhibition; active means well fitted curve in either direction with a large enough effect; inconclusive means small, poorly fitted or top-dose-only effect, or another doubt; further: on the % scale 0 is the no-effect control and ±100 the full control effect
USP2a inh – qHTS Assay for Inhibitors of Ubiquitin-specific Protease USP2a | Ubiquitin carboxyl-terminal hydrolase 2 (Homo sapiens), O75604 | USP2a enzymatic assay, qHTS inhibition | 60,000 tested, 0.1% active | AID 927, 2007 | Potency, µM (titrated, usually from 38.3 µM), for the others: top-dose activity change, negative = inhibition, most hits filed as inhibitors; further: nearly all actives have a fitted effect of over 60% in size
Target sequence (O75604 whole entry, looked up): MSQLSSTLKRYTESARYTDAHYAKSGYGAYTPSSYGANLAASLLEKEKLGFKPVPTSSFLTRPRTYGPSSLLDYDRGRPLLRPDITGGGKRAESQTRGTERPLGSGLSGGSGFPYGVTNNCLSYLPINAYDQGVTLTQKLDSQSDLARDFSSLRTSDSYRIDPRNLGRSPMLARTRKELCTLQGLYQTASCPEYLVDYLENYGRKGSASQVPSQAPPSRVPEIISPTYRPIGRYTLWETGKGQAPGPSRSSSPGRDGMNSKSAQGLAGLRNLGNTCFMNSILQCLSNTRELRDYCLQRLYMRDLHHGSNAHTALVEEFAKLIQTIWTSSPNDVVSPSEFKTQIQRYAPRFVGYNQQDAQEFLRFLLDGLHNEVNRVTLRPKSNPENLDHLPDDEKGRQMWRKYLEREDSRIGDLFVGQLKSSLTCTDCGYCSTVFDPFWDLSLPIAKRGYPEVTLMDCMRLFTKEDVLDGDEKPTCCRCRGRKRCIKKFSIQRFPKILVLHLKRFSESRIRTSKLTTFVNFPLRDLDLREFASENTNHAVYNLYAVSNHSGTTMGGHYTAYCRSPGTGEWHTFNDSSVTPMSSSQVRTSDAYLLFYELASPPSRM
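USP2 core (20 nM final) was preincubated with compound for 30 min at RT in 20 mM Tris-HCl pH 8.0, 2 mM CaCl2, 2 mM beta-mercaptoethanol; Ub-PLA2 (20 nM) plus NBD C6-HPC (20 uM) then added, fluorescence read after 2.5 h.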
The depositor's hits bear a star; [ ] = another dose, or the depositor's remark. Unless noted, the call rests on the fitted dose curve; in most records, active means well fitted curve in the direction sought with a large enough effect; inconclusive means small, poorly fitted or top-dose-only effect, or another doubt; inactive means no such curve, though single readings can be large; an effect the other way counts as inactive or inconclusive. Potency means the concentration at half of the fitted maximal effect.

How did CN(C)c1ccc(-c2ccc3ncnc(N(C)Cc4ccco4)c3c2)cc1 do in these assays?
Tau fil binding: 20µM*; 15-hLO inh: -19%; Hsp90 Hop PPI: 6%; USP2a inh: 110%

What do the screens show for `COc1cc(OC)c2c(=O)c(-c3ccccc3)coc2c1`?
15-hLO inh: 4%; USP2a inh: -24%

Results for CCOC(=O)c1nn(-c2ccccc2)c(=O)c2c(N)scc12 ?
Tau fil binding: -20%; 15-hLO inh: 5µM*; Hsp90 Hop PPI: -5%; USP2a inh: -1%

How did O=C(COC(=O)c1cncc(Br)c1)NCCC1=CCCCC1 do in these assays?
Tau fil binding: -6%; 15-hLO inh: inconclusive; Hsp90 Hop PPI: -2%; USP2a inh: 5%

Results for CCOC(=O)c1c(-c2ccc(C)o2)csc1N ?
Tau fil binding: -3%[11.4 µM]; 15-hLO inh: 1.6µM*; Hsp90 Hop PPI: inconclusive; USP2a inh: 30%[7.66 µM]

How did CCN1CCN(c2ccc(NC(=O)Cc3ccccc3)cc2)CC1 do in these assays?
Tau fil binding: -19%; 15-hLO inh: 3%; Hsp90 Hop PPI: -3%; USP2a inh: 2%

How did CCCCn1c(SCC(=O)NC(=O)NCc2ccco2)nc2cc(S(N)(=O)=O)ccc21 do in these assays?
Tau fil binding: 15%; 15-hLO inh: 10µM*; Hsp90 Hop PPI: -9%; USP2a inh: 24%

Results for CC(C)(CO)[C@H](O)C(=O)NCCC(=O)O ?
Tau fil binding: -2%[25.6 µM]; 15-hLO inh: 16%[25.6 µM]; Hsp90 Hop PPI: 6%[26 µM]; USP2a inh: 5%[17.1 µM]

What do the screens show for `COc1ccccc1C(=O)n1nc(-c2ccc(Cl)cc2)nc1N`?
Tau fil binding: -10%; 15-hLO inh: 13µM*; Hsp90 Hop PPI: -2%; USP2a inh: 9%

How did c1ccc2c(c1)CCN(c1ncnc3nc[nH]c13)C2 do in these assays?
Tau fil binding: 0%; 15-hLO inh: -2%; Hsp90 Hop PPI: -2%

Results for O=S(=O)(/C=C/c1ccccc1)Nc1ccc(N2CCOCC2)cc1 ?
Tau fil binding: 25µM*; 15-hLO inh: inconclusive; Hsp90 Hop PPI: -10%; USP2a inh: 7%

Results for O=C(c1cccc(F)c1)N1CCC2(CC1)CCN(c1ccncc1)CC2 ?
Tau fil binding: 27%; 15-hLO inh: 3%; Hsp90 Hop PPI: 0%; USP2a inh: 22%

Results for COc1ccc(/C=C/C(=O)c2ccc(O)cc2O)cc1OC ?
15-hLO inh: 16µM*; USP2a inh: -4%

Results for COC(=O)c1cc(NCc2c(F)cccc2Cl)ccc1N1CCOCC1 ?
Tau fil binding: inconclusive; 15-hLO inh: 16µM*; Hsp90 Hop PPI: 0%; USP2a inh: -2%

Results for O=C(Nc1ccccc1NC(=O)c1ccco1)c1ccco1 ?
Tau fil binding: 2%; 15-hLO inh: -4%; Hsp90 Hop PPI: 2%; USP2a inh: 0%

How did C=CCn1c(N)c(C(=O)NCC2CCCO2)c2nc3ccccc3nc21 (configuration not stated) do in these assays?
Tau fil binding: 49%; 15-hLO inh: -9%; Hsp90 Hop PPI: inconclusive; USP2a inh: 17%

Results for O=C(Nc1cccs1)NC1CCCC1 ?
Tau fil binding: -12%; 15-hLO inh: 13µM*; Hsp90 Hop PPI: -21%; USP2a inh: 12%

How did CCCCCc1c(C)nc(NCc2ccccc2)[nH]c1=O do in these assays?
Tau fil binding: 32µM*; 15-hLO inh: -12%; Hsp90 Hop PPI: -3%; USP2a inh: 1%

Results for O=C(CN1CCOc2ccccc21)NC1CCN(Cc2ccccc2)CC1 ?
Tau fil binding: 13µM*; 15-hLO inh: -6%; Hsp90 Hop PPI: -15%

What do the screens show for `COc1ccc(CNc2ncnc3ccc(-c4ccc(N(C)C)cc4)cc23)c(OC)c1`?
Tau fil binding: 2.5µM*; 15-hLO inh: inconclusive; Hsp90 Hop PPI: inconclusive; USP2a inh: inconclusive

How did C=C1C(C2(C)C=CC(=O)C(C)(C)C2CC(=O)OC)CC[C@@]2(C)C(c3ccoc3)OC(=O)C3OC132 (some centres not stated) do in these assays?
15-hLO inh: 0%; USP2a inh: 22%

What do the screens show for `COc1ccc(-c2coc3cc(O)ccc3c2=O)cc1`?
Tau fil binding: 32µM*; 15-hLO inh: 3%[25.6 µM]; Hsp90 Hop PPI: 0%; USP2a inh: -7%

What do the screens show for `Nc1ccc(N=Nc2ccc(-c3ccc(O)cc3)cc2)c2ccc(S(=O)(=O)O)cc12`?
Tau fil binding: 2.5µM*; 15-hLO inh: -28%[11.4 µM]; Hsp90 Hop PPI: inconclusive

Results for COc1ccc(C(=O)N2CCC3(CC2)CN(c2ccccc2)C3)cc1 ?
Tau fil binding: -9%; 15-hLO inh: 14%; Hsp90 Hop PPI: -16%; USP2a inh: -12%

How did COc1ccc(C(=O)c2cnc(C(C)C)n2C)cc1 do in these assays?
Tau fil binding: 4%; 15-hLO inh: -18%; Hsp90 Hop PPI: -1%; USP2a inh: 3%

Results for CCCCCn1c(-c2ccco2)nc2nc3ccccc3nc21 ?
Tau fil binding: 13µM*; 15-hLO inh: inconclusive; Hsp90 Hop PPI: 10%; USP2a inh: 28%

Results for c1ccc(-c2csc(-c3nc4ccccc4[nH]3)n2)cc1 ?
15-hLO inh: 7.9µM*

Results for CC(C)N=C(N)/N=C(\N)Nc1ccc(Cl)cc1 ?
Tau fil binding: inconclusive; 15-hLO inh: 4%[25.6 µM]; Hsp90 Hop PPI: -1%[26 µM]; USP2a inh: -7%[17.1 µM]

What do the screens show for `CC(=O)C1=C(C)Nc2cc(C(F)(F)F)ccc2S1`?
Tau fil binding: 32µM*; 15-hLO inh: 13µM*; Hsp90 Hop PPI: -17%; USP2a inh: 7%

Results for Cc1noc(C)c1-c1nc(NCc2cccs2)c2ccccc2n1 ?
Tau fil binding: 83%; 15-hLO inh: 13µM*; Hsp90 Hop PPI: -7%; USP2a inh: 105%

What do the screens show for `CC(=O)[C@@]1(O)Cc2c(O)c3c(c(O)c2[C@H](O[C@H]2C[C@H](N)[C@H](O)[C@H](C)O2)C1)C(=O)c1ccccc1C3=O`?
Tau fil binding: 1.6µM*; 15-hLO inh: inconclusive; Hsp90 Hop PPI: inconclusive; USP2a inh: 24%

How did COC(=O)c1sc2nc(-c3ccco3)ccc2c1N do in these assays?
Tau fil binding: 5%; 15-hLO inh: 2%; Hsp90 Hop PPI: -4%; USP2a inh: -2%
